Activity calls are given as the source filed them. How the source made its calls: active means hit-call score of the fitted dose curve at least 0.9, where 1 is the maximum; inactive means score below 0.9.
Tests used:
Details in all cases: mRNA level, 48 h; actives raise or lower the signal
CYP2C8 (gene 1558) = test: LTEA_HepaRG_CYP2C8: Life Technologies and Expression Analysis (LTEA) Assay for CYP2C8 using HepaRG (AID 2283483)
Procedure, shortened: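 CYP2C8 expression measured by TaqMan qRT-PCR and normalized to three housekeeping genes. HepaRG cultures were treated for 48 h with an eight-point half-log series topping at 100 uM, vehicle 0.5% DMSO, duplicates; fitted both directions against DMSO.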

CYP2C9 (gene 1559) = test: LTEA_HepaRG_CYP2C9: Life Technologies and Expression Analysis (LTEA) Assay for CYP2C9 using HepaRG (AID 2283484)
Procedure, shortened: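 CYP2C9 transcript level, quantified by TaqMan qRT-PCR against three housekeeping genes, was fitted bidirectionally relative to 0.5% DMSO. HepaRG cultures were treated 48 h, in duplicate, at eight half-log concentrations topping at 100 uM.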

CYP2E1 (gene 1571) = test: LTEA_HepaRG_CYP2E1: Life Technologies and Expression Analysis (LTEA) Assay for CYP2E1 using HepaRG (AID 2283485)
Procedure, shortened: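 CYP2E1 transcript measured by Fluidigm qRT-PCR against three housekeeping genes in human HepaRG cells treated 48 h (top 100 uM, half-log steps, 0.5% DMSO vehicle). Gain or loss fitted relative to DMSO baseline.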

CYP4A11 (gene 1579) = test: LTEA_HepaRG_CYP4A11: Life Technologies and Expression Analysis (LTEA) Assay for CYP4A11 using HepaRG (AID 2283486)
Procedure, shortened: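 Readout is CYP4A11 transcript level by qRT-PCR, normalized to three housekeeping genes and fitted bidirectionally against 0.5% DMSO. Human HepaRG cells were treated 48 h, in duplicate, with an 8-point half-log series topping at 100 uM.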

[1] = read-out: Cytochrome P450 3A4 (Homo sapiens) (UniProt P08684); test: LTEA_HepaRG_CYP3A4: Life Technologies and Expression Analysis (LTEA) Assay for CYP3A4 using HepaRG (AID 2283487)
Procedure, shortened: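 Differentiated HepaRG cells, plated 48 h, then dosed 48 h in serum-free induction medium with 0.5% DMSO, 8 half-log concentrations up to 100 uM, duplicate. CYP3A4 mRNA by qRT-PCR, normalized to ACTB/GAPDH/POLR2A; bidirectional fit versus DMSO.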

[2] = read-out: DNA damage-inducible transcript 3 (DDIT3), DDIT3 (gene 1649); test: LTEA_HepaRG_DDIT3: Life Technologies and Expression Analysis (LTEA) Assay for DNA damage-inducible transcript 3 (DDIT3) using HepaRG (AID 2283488)
Procedure, shortened: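 DDIT3 transcript was quantified by qRT-PCR with ACTB/GAPDH/POLR2A normalization after 48 h chemical treatment of differentiated HepaRG cells in 0.5% DMSO. Dosing was eight-point, half-log, top 100 uM, duplicate wells. Curves fitted bidirectionally versus DMSO.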

[3] = read-out: Pro-epidermal growth factor (Homo sapiens) (UniProt P01133); test: LTEA_HepaRG_EGF: Life Technologies and Expression Analysis (LTEA) Assay for Epidermal growth factor (EGF) using HepaRG (AID 2283489)
Procedure, shortened: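 EGF transcript measured by Fluidigm TaqMan qRT-PCR with three housekeeping genes for normalization, 48 h after dosing HepaRG cultures in duplicate (top 100 uM, half-log steps, 0.5% DMSO vehicle). Gain or loss relative to DMSO fitted.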

[4] = read-out: Early growth response protein 1 (EGR1) transcription factor, EGR1 (gene 1958); test: LTEA_HepaRG_EGR1: Life Technologies and Expression Analysis (LTEA) Assay for Early growth response protein 1 (EGR1) transcription factor using HepaRG (AID 2283490)
Procedure, shortened: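 EGR1 transcript levels quantified by qRT-PCR (Fluidigm arrays) against three housekeeping genes after 48 h chemical exposure of HepaRG cells. Eight-point half-log series topping at 100 uM, 0.5% DMSO vehicle, analyzed for gain or loss.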

[5] = read-out: Ezrin (EZR), EZR (gene 7430); test: LTEA_HepaRG_EZR: Life Technologies and Expression Analysis (LTEA) Assay for Ezrin (EZR) using HepaRG (AID 2283491)
Procedure, shortened: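 EZR transcript levels came from Fluidigm qRT-PCR and were normalized to three housekeeping genes after 48 h chemical exposure of HepaRG cells. Dosing used an 8-point half-log series with a 100 uM top concentration in 0.5% DMSO, tested in duplicate; both directions were fitted versus vehicle.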

[6] = read-out: Cytochrome P450 3A7 (Homo sapiens) (UniProt P24462); test: LTEA_HepaRG_CYP3A7: Life Technologies and Expression Analysis (LTEA) Assay for CYP3A7 using HepaRG (AID 2283492)
Procedure, shortened: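 CYP3A7 transcript measured by qRT-PCR (ACTB, GAPDH, POLR2A normalization) after 48 h chemical exposure of HepaRG cells in duplicate. Eight half-log concentrations, maximum 100 uM, 0.5% DMSO vehicle; bidirectional curve fitting against DMSO baseline.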

Chain of Cytochrome P450 3A7 (Homo sapiens) (P24462 whole entry, looked up): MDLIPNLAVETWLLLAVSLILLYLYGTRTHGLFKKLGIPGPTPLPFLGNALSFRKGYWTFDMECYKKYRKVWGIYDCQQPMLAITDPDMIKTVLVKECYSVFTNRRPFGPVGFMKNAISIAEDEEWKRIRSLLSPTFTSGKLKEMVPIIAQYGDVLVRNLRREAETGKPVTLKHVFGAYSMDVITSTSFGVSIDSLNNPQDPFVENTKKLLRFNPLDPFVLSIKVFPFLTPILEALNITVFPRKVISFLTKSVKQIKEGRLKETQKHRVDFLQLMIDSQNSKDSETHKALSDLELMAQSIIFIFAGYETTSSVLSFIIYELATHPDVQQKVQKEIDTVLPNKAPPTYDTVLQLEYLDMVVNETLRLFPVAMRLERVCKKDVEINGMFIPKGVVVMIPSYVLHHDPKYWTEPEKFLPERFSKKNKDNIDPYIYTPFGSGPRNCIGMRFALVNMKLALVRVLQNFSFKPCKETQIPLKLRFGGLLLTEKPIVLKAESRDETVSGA
Chain of Cytochrome P450 3A4 (Homo sapiens) (P08684 whole entry, looked up): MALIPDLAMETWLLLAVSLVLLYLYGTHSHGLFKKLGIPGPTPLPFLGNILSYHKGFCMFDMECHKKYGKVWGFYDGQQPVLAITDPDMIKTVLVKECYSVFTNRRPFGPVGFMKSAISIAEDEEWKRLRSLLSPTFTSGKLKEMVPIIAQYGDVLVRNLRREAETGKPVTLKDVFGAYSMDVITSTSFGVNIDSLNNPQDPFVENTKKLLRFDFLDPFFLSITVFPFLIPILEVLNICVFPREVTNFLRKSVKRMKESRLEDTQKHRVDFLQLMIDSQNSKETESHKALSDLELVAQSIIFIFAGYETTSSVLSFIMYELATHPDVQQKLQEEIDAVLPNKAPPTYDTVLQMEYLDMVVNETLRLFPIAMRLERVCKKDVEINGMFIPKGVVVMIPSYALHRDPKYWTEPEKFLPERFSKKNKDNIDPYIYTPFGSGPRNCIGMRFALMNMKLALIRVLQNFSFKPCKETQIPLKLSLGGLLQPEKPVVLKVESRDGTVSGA

COC(=O)c1ccccc1O
outcome (CYP2C8 (gene 1558)): inactive
outcome (CYP2C9 (gene 1559)): inactive
outcome (CYP2E1 (gene 1571)): inactive
outcome (CYP4A11 (gene 1579)): inactive
outcome [1]: inactive
outcome [2]: inactive
outcome [3]: inactive
outcome [4]: inactive
outcome [5]: inactive
outcome [6]: inactive

Cc1[nH]cnc1C[C@H]1CCc2c(C)c3ccccc3n2C1=O
AC50 (CYP2C8 (gene 1558)): 22.9 µM (active)
AC50 (CYP2C9 (gene 1559)): 28.7 µM (active)
AC50 (CYP2E1 (gene 1571)): 17.6 µM (active)
AC50 (CYP4A11 (gene 1579)): 13.2 µM (active)
AC50 [2]: 27.4 µM (active)
outcome [3]: inactive
AC50 [4]: 70.2 µM (active)
AC50 [5]: 11.8 µM (active)

CC(C)(O)c1coc(S(=O)(=O)NC(=O)Nc2c3c(cc4c2CCC4)CCC3)c1
outcome (CYP2C8 (gene 1558)): inactive
outcome (CYP2C9 (gene 1559)): inactive
AC50 (CYP2E1 (gene 1571)): 36.8 µM (active)
outcome (CYP4A11 (gene 1579)): inactive
outcome [2]: inactive
outcome [3]: inactive
outcome [4]: inactive
outcome [5]: inactive
AC50 [6]: 10.5 µM (active)

CC(C)CCO
outcome (CYP2C8 (gene 1558)): inactive
outcome (CYP2C9 (gene 1559)): inactive
outcome (CYP2E1 (gene 1571)): inactive
outcome (CYP4A11 (gene 1579)): inactive
outcome [1]: inactive
outcome [2]: inactive
outcome [4]: inactive
outcome [5]: inactive
outcome [6]: inactive

Source: PubChem BioAssay (EPA / NIEHS)
